Source: PubChem BioAssay AID624352 (Sanford-Burnham Center for Chemical Genomics, 2012)
In all, about 360,000 compounds went through this assay and about 2,600 (0.72%) were called active.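 Rule for the calls: active = inhibition of the luminescence signal of 40% or more relative to plate controls, in a single-dose primary screen at 18.75 µM; inactive = the rest.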 For the sample, actives were picked, then their nearest neighbours and some compounds at random.

Test: HIF-2a reporter inhibitors, primary screen, luminescence, 786-0 RCC cells (AID 624352)
Settings: 786-0 RCC cells HIF-2a reporter, luciferase luminescence, overnight; at 18.8 µM; stronger effect = higher value
For `O=C(CC1SC(=Nc2ccccc2)N(Cc2ccccn2)C1=O)Nc1cccc(Cl)c1` (centres undefined), the inhibition was -84.7% (inactive). With `Brc1ccc2c(c1)[C@H]1OCC[C@H]1[C@@H](c1cccs1)N2` the inhibition was -2.71% (inactive). In the case of `Brc1ccc(CN2CC[C@H]3C=CCc4cccc(c43)C2)cc1`, the inhibition is reported as 11.8% (inactive). For `Cc1nc(SCC(=O)c2ccccc2)c([N+](=O)[O-])[nH]1`, the inhibition was 8.52% (inactive). In the case of `O=S(=O)(NCc1ccccn1)c1ccc(Br)s1`, the inhibition is reported as -3.82% (inactive). In the case of `CCCCc1c(-c2ccc(Cl)cc2)ncn1CCc1ccccc1OC`, the inhibition is reported as -111% (inactive). For `CC1=NC2(CCCc3c2no[n+]3[O-])N(O)C1(C)C` (centres undefined), the inhibition was -5.63% (inactive). With `Cc1cc(Cl)c(S(=O)(=O)NCCC(=O)O)cc1OCC(N)=O` the inhibition was 0.473% (inactive). With `Cc1ccc(OCCCC(=O)Nc2ccc3c(c2)OCCO3)cc1` the inhibition was 1.79% (inactive). For `O=C(CC12CC3CC(CC(C3)C1)C2)Nc1ccc2c(c1)COC2=O`, the inhibition was -0.0166% (inactive). For `CC[C@@H](C)[C@H](NC(=O)CCc1c(C)c2cc3c4c(oc3c(C)c2oc1=O)CCCC4)C(=O)O`, the inhibition was 56.9% (active). For `CCCC(C(=O)N1CCOCC1)N1C(=O)C2C3C=CC(C3)C2C1=O` (centres undefined), the inhibition was 5.26% (inactive). For `COc1ccc(CN2CCNC(=O)C2CC(=O)N(C)Cc2ccccn2)cc1OC` (centres undefined), the inhibition was 9.28% (inactive). With `COc1ccc2c(c1)c(=Cc1ccc(N(C)C)cc1)c1cc(-c3ccccc3)[n+](C)n12` the inhibition was 88.2% (active). In the case of `O=c1onc(-c2c(F)cccc2F)n1-c1ccccc1Cl`, the inhibition is reported as 11.8% (inactive). For `Cc1ccc(-c2cc(C(=O)N/N=C/C=C/c3ccccc3)n[nH]2)o1`, the inhibition was -1.73% (inactive). For `COC(=O)c1ccc(OC(=O)c2cnccn2)cc1`, the inhibition was 17.4% (inactive). For `CCCNC(=O)c1ccccc1NC(=O)CSCc1ccc(OC)cc1`, the inhibition was 19% (inactive). In the case of `CC(C)=CCN1CCN(CCCc2ccccc2)CC1CCO` (centres undefined), the inhibition is reported as 16.8% (inactive). In the case of `CSc1ccccc1NC(=O)Cc1ccc(Br)cc1`, the inhibition is reported as -11.3% (inactive). With `CC(=O)Nc1ccc(NC(=O)[C@@H](NC(=O)c2cccc(C)c2)C(C)C)cc1` the inhibition was 4.88% (inactive). In the case of `CN1C(=O)c2ccc(NC(=O)C3CCCCC3)cc2C1=O`, the inhibition is reported as -8.6% (inactive). With `COc1ccc(-c2oc3ncn(Cc4ccco4)c(=N)c3c2-c2ccc(OC)cc2)cc1` the inhibition was 8.92% (inactive). In the case of `CN(C)C(=O)c1cccc(-c2cnc3c(NC=O)cc(-c4ccc(F)cc4)cn23)c1`, the inhibition is reported as 9.01% (inactive). With `CCc1ccc(-n2c(=S)sc3c(=O)n(-c4ccccc4OC)c(=S)[nH]c32)cc1` the inhibition was 8.96% (inactive). With `COc1cc(OC)c(NS(=O)(=O)c2cn(C)cn2)cc1Cl` the inhibition was 6.21% (inactive). For `COc1ccnc(Oc2ccccc2)n1`, the inhibition was -5.97% (inactive). In the case of `Cc1ccc(NC(=O)COC(=O)CN2CCCCCC2=O)c(C)c1`, the inhibition is reported as 11.4% (inactive). With `Cc1ccc(NC(=O)CCN2C(=O)c3ccccc3C2=O)cc1C` the inhibition was -6.43% (inactive). With `COC(=O)[C@H](CC(C)C)NC(=O)N1CCCCC1C` (some centres undefined) the inhibition was 10.8% (inactive). In the case of `COc1ccc(C(=O)/C=C/Nc2ccccn2)cc1`, the inhibition is reported as 51.6% (active). For `COc1ccc(OC)c(-c2c(=O)n(OCc3ccccc3Br)c3ccccc3[n+]2[O-])c1`, the inhibition was 23.8% (inactive). For `CCCSC(=S)NC1CCS(=O)(=O)C1` (centres undefined), the inhibition was 41.3% (active). For `CN(C)S(=O)(=O)c1cc(NC(=O)CN2C(=O)NC3(CCCc4ccccc43)C2=O)ccc1Cl` (centres undefined), the inhibition was 12.2% (inactive). With `FC(F)(F)c1nnc2c3ccccc3c(Cl)nn12` the inhibition was 16.8% (inactive). In the case of `CCn1c(/C=C/c2ccc([N+](=O)[O-])o2)nc2ccccc2c1=O`, the inhibition is reported as 56.6% (active). In the case of `O=C(/C=C(O)/C=C/c1ccc(O)cc1)/C=C/c1ccc(O)cc1`, the inhibition is reported as -18.9% (inactive). With `O=C(CCc1nnc2ccc(NCc3ccco3)nn12)Nc1cc(F)ccc1F` the inhibition was -0.521% (inactive). For `Cc1c(C)c2cc3c4c(oc3c(C)c2oc1=O)CCCC4`, the inhibition was -31.5% (inactive). For `CC(C)Cn1c(N)c(C(=O)COC(=O)C2CCCN2C(=O)c2cccs2)c(=O)n(C)c1=O` (centres undefined), the inhibition was 4.33% (inactive). For `O=[N+]([O-])/C=C/c1ccc2c(ccn2Cc2ccccc2)c1`, the inhibition was 92.5% (active). For `CC1(C)C2CCC13CS(=O)(=O)NC3C2` (centres undefined), the inhibition was 14.9% (inactive). With `N#Cc1ccc(OCC(=O)Nc2nc(-c3ccccn3)cs2)cc1` the inhibition was 21.4% (inactive). In the case of `COC(=O)Cc1[nH]n(-c2nc3ccccc3s2)c(=O)c1C(C)=Nc1ccc(OC)cc1`, the inhibition is reported as 80.1% (active). For `O=C(NC(=S)Nc1ccc(Cl)cc1Cl)C1CC1`, the inhibition was -294% (inactive). In the case of `Cc1ccnc(NC(=O)CCNS(=O)(=O)c2ccc(C)c(C)c2)c1`, the inhibition is reported as -176% (inactive). With `O=C(COC(=O)c1cccc(Cl)c1)NC1CCCCCCC1` the inhibition was 6.27% (inactive). With `COC(=O)c1cc(C(=O)NC(C)C2CC3CCC2C3)cc([N+](=O)[O-])c1` (centres undefined) the inhibition was 18.1% (inactive). In the case of `CC(NCC(=O)Nc1ccccc1C(=O)NC1CC1)c1ccccc1Cl` (centres undefined), the inhibition is reported as 3.17% (inactive). For `Cc1ccsc1C(=O)OCC(=O)c1cc(C)n(CC2CCCO2)c1C` (centres undefined), the inhibition was 64.7% (active). For `COc1ccc(CNC(=O)COC(=O)c2sccc2C)cc1OC`, the inhibition was -10.1% (inactive). For `CCCn1c(C)cc(C(=O)COC(=O)c2c(C)nn(-c3ccccc3)c2C)c1C`, the inhibition was -28.6% (inactive). In the case of `CCCCN(C(=O)CCNC(=O)NC12CC3CC(CC(C3)C1)C2)c1c(N)n(CCCC)c(=O)[nH]c1=O`, the inhibition is reported as 4.48% (inactive). With `Oc1c(CN2CCOCC2)ccc(CN2CCOCC2)c1O` the inhibition was 9.75% (inactive). For `O=C1C(Cl)=C(Oc2ccccc2)C(=O)c2ccccc21`, the inhibition was 88.1% (active). In the case of `COc1ccc(C(CNC(=O)c2ccc(S(=O)(=O)Nc3ccccc3F)cc2)N(C)C)cc1` (centres undefined), the inhibition is reported as 4.08% (inactive). In the case of `Nc1nc(Br)c2ccccc2c1-c1ccc(F)cc1`, the inhibition is reported as 5.57% (inactive). With `Cn1c(=NC(=O)c2ccc3c(c2)OCCO3)sc2cc(S(C)(=O)=O)ccc21` the inhibition was -28.1% (inactive). For `O=C(c1ccccc1)C(O)(CN1CCCCC1)c1ccccc1` (centres undefined), the inhibition was 13.3% (inactive). For `O=C(O)c1cccc(N=NN2CCCCCC2)c1`, the inhibition was 42.7% (active). For `O=C(O)c1ccc(N=NN2CCOCC2)cc1`, the inhibition was 10.1% (inactive). For `COc1ccc(CNc2c(CO)cnc3c2cnn3C)cc1`, the inhibition was 17.6% (inactive). In the case of `Cc1ccc(CNC(=O)c2cccnc2Cl)cc1`, the inhibition is reported as 2.18% (inactive). In the case of `CCN(CC)S(=O)(=O)c1ccc(NC(=O)c2cccnc2Cl)c(NC(=O)c2cccnc2Cl)c1`, the inhibition is reported as 86.1% (active). With `CCN(CC)S(=O)(=O)c1ccc(NC(=O)c2cnc(C)cn2)cc1` the inhibition was 11% (inactive). With `O=C1Nc2cc(C(=O)N3CCC(N4CCCCC4)CC3)ccc2S/C1=C\c1ccccc1` the inhibition was -25.5% (inactive). For `CC(C)CN(C(=O)c1ccc2c(c1)OCO2)C1CCS(=O)(=O)C1` (centres undefined), the inhibition was 24.2% (inactive). In the case of `CCOC(=O)c1[nH]c(C)c(C(=O)OCC(=O)N2c3ccccc3CC2C)c1C` (centres undefined), the inhibition is reported as 2.58% (inactive). For `COc1cccc(-c2coc3cc4oc(=O)c(CC(=O)O)c(C)c4cc23)c1`, the inhibition was -58% (inactive). For `COCCNC(=O)CN(Cc1ccco1)C(=O)CCC(=O)Nc1nccs1`, the inhibition was 3.02% (inactive). In the case of `CC(=O)NC1=NN(C(C)=O)C(C)(c2ccc(Cl)s2)S1` (centres undefined), the inhibition is reported as 14.9% (inactive). With `Cc1ccc(-c2cn3cc(C)ccc3n2)cc1` the inhibition was 71.3% (active). In the case of `CCCc1[nH]nc2c1C(C1CC=CCC1)C(C#N)=C(N)O2` (centres undefined), the inhibition is reported as 52.3% (active). With `Cc1ccc(-c2nc3ccc(Br)cn3c2Cc2ccccc2C(F)(F)F)cc1` the inhibition was -290% (inactive). With `COc1ccc(CC(N)c2csc(NC(=O)Nc3ccc(C(C)C)cc3)n2)cc1` (centres undefined) the inhibition was 91.1% (active). In the case of `COC(=O)CSc1nc2c(c(C3CC=CCC3)c1C#N)CCC2` (centres undefined), the inhibition is reported as 0.0766% (inactive). For `O=C(NCc1cccs1)c1ccc(CS(=O)Cc2ccccc2Cl)o1` (centres undefined), the inhibition was -0.00949% (inactive). In the case of `Cc1cccc2sc(N(CCCN(C)C)C(=O)CCS(=O)(=O)c3ccccc3)nc12`, the inhibition is reported as 56.1% (active). With `OCCNCCCCOc1ccccc1F` the inhibition was -0.6% (inactive). With `Cc1cc(Nc2cc(N3CCN(C)CC3)nc(Sc3ccc(NC(=O)C4CC4)cc3)n2)n[nH]1` the inhibition was 52.1% (active). In the case of `N#CC1=C(N)OC2=C(C(=O)CCC2)C1C1CC=CCC1` (centres undefined), the inhibition is reported as -5.19% (inactive). For `CC[C@@H]1Cc2cc(O)ccc2C2=C1c1ccc(O)cc1C[C@H]2CC`, the inhibition was 45.9% (active). In the case of `COc1ccc(-c2nc(-c3ccccc3)no2)c(OC)c1`, the inhibition is reported as 58.9% (active). With `O=C(NNC(=S)NCCCN1CCOCC1)c1ccncc1` the inhibition was 9.32% (inactive). With `COc1ccc(-c2oc3ncnc(NCCCO)c3c2-c2ccc(OC)cc2)cc1` the inhibition was 40.9% (active). In the case of `C[C@@H]1NC(=O)c2cc([N+](=O)[O-])cc(F)c2NCCC[C@@H](C(N)=O)NC(=O)[C@H](CC(N)=O)NC1=O`, the inhibition is reported as 9.38% (inactive). For `CC(NC(=O)C(=O)NN=C1CCC(C(C)(C)C)CC1)c1ccccc1` (centres undefined), the inhibition was 13.2% (inactive). In the case of `Cc1ccc(C2=NN(C(=O)CSc3nc(N)cc(N)n3)C(c3ccco3)C2)cc1` (centres undefined), the inhibition is reported as 24.9% (inactive). In the case of `CC(C)NC(=O)Nc1cccc2c1O[C@H](CN(C)S(=O)(=O)c1cccs1)[C@@H](C)CN([C@H](C)CO)C2=O`, the inhibition is reported as 12.7% (inactive). In the case of `CCc1ccc(-c2cc(C)no2)cc1S(=O)(=O)NCCc1ccc(S(N)(=O)=O)cc1`, the inhibition is reported as 9.29% (inactive). In the case of `O=C(NC1=CC(=O)c2ccccc2C1=O)c1ccccc1`, the inhibition is reported as 92.9% (active). With `COc1cc(/C=N/NC(=O)Nc2ccccc2)ccc1OCCOc1ccccc1C` the inhibition was -9.55% (inactive). For `O=S(=O)([N-]c1nc2ccccc2nc1-[n+]1ccc(Cc2ccccc2)cc1)c1ccc(Br)s1`, the inhibition was 52.2% (active). For `CCOCCc1c(O)nc(SCC(=O)NCc2ccco2)[nH]c1=O`, the inhibition was 11% (inactive).
